± gives the standard deviation.
system: MILI (PIWIL2) piRISC loaded with piRNA #1 (26 nt); experiment: pre-steady-state target cleavage rate (min^-1); guide: piRNA #1 5'p-UGAGGUAGUAGGUUGUAUAGUAUCCA; MIWI and MILI are mouse PIWI proteins and EfPiwi is from a freshwater sponge; tags in brackets are library labels; higher = faster piRNA-guided slicing of the target; settings: auxiliary factor: 500 nM mouse GTSF1
Outline: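 Active affinity-purified piRISC carrying one synthetic guide (1 nM) was mixed with a transcribed, DNA-blocked target RNA library […] in HEPES–potassium acetate buffer at 33 °C for 0–8 or 0–960 min, with or without 500 nM GTSF1 partner protein. Uncleaved targets were then sequenced and normalised to depth and to weakly complementary targets. Three trials were pooled, and k3 was capped at 0.0001 min^-1. A burst-and-steady-state fit was applied to obtain the pre-steady-state cleavage rate.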
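Further: 1 nM active piRISC with 0.1 nM target library at 33 °C single turnover.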

Sequence	pre-steady-state target cleavage rate
GGAGACCUAUCUAUACUACCUACUACCUGA	0.0569 ± 0.013
GGAGACCUAUGUAUUCAACCUUCUACCUCA	0.00294 ± 0.0026
GGAGACCUAACUAUACAACCUAUCUACCUCA	0.11 ± 0.024
GGAGACGAUACUAAACAACCAACUACCUCA	0.00769 ± 0.0028
GGAGACCUAUGAUAUGUUCCUACUUACCUCA	< 0.0001
GGAGACCUAUGUAAACUACCUACUACCUCA	0.00288 ± 0.0026
GGAGACCUAUGAUAUGUACCUUCAACCUCA	< 0.0001
GGAGACCUAUGUAUACAACCUACUACGUCA	0.0197 ± 0.0037
GGAGACCUAUCUAUACAACCUACUACAUCA	0.051 ± 0.0067
GGAGACCUUACUAUACAACCUUCUUCCUCA	0.00391 ± 0.0031
GGAGACCUUACUAUACAUGGUACUACCUCA	0.00395 ± 0.0029
GGAGACCUAUGAUAUGUUUCUACUACCUCA	< 0.0001
GGAGACCUAUGAUAUGUUCCUACUAGCUCA	< 0.0001
GGAGACCUAUGAAUACAACCGACUACCUCA	0.00328 ± 0.003
GGAGACCUUAUAUACAACCUACUACCUCA	0.0314 ± 0.0072
GGAGACGAUACUUUACAACCUUCUACCUCA	0.00805 ± 0.0018
GGAGACCUUACUAUACAACCUACUUCCUGA	0.0269 ± 0.0086
GGAGACCUAUCUAUACAACCUACUAGCCUCA	0.147 ± 0.02
GGAGACCUAUGAUUACAACCUACUACCAUCA	0.00378 ± 0.0028
GGAGACCUAUGUAAACAACCUAGUACCUCA	0.00454 ± 0.0024

Sequence	pre-steady-state target cleavage rate
GGAGACCUAUGAAUACCACCUACUACCUCA	0.00372 ± 0.0036
GGAGACCUAACUAUACAAGCUACUUCCUCA	0.144 ± 0.024
GGAGACCUAUGAUAUGUUGCUACUUCCACA	< 0.0001
GGAGACCUAUGAUAUGUACCUACUACGAGA [g5:g13:cont:t1A]	< 0.0001
GGAGACCUAUCUAUACUACCUACAACCUCA	0.0808 ± 0.009
GGAGACCUAUGAAUACAAGCUACUACCUGA	0.017 ± 0.0038
GGAGACCAUAGUAUACUACCUACUACCUCA	0.131 ± 0.013
GGAGACCUAUGAUUACAAGCUACAACCUCA	0.0159 ± 0.0045
GGAGACCUAUGAAUACAACGUACAACCUCA	0.00489 ± 0.0026
GGAGACCUAUGUAUACAUCGUACUACCUCA	0.00791 ± 0.003
GGAGACCUAUCUAUACAACCAACUUCCUCA	0.00361 ± 0.0027
GGAGACCUAUGAUAACAACCUACUACCUCG [g2:g16:cont:t1G]	0.00536 ± 0.0027
GGAGACCUUACUAUAGUUCCUACUACCUCA	0.113 ± 0.0093
GGAGACCUAUCUAUACAUCCUACUUCCUCA	0.107 ± 0.019
GGAGACCUAACUAUACAACCUACUUGCUCA	0.18 ± 0.062
GGAGACCUAUGUUACAACCUACUACCUCA	0.0425 ± 0.0076
GGAGACCUAUGUAUACAUCCUACUACCUGA	0.0651 ± 0.017
GGAGACCUAUCUAUUCAACCUACUUCCUCA	0.0412 ± 0.0086
GGAGACCUAUCUAUAGAACCUACUACCACA	0.0472 ± 0.0098

Source: the supplement of paper PMC10338343
